The supplement of paper PMC6763611

Tested on: Plasmodium falciparum NF54
Test: growth inhibition relative to untreated control; higher = more inhibition
Details: 72 h
Outline: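 Growth inhibition was measured by SYBR Green fluorescence, normalised to untreated wells and corrected for background from uninfected erythrocytes. The parasites were P. falciparum NF54 ring stages (1% hematocrit, 1% parasitemia) exposed to single 5 μM or 1 μM doses of test compounds for 72 h at 37 °C, in either minimal RPMI or minimal RPMI containing 2.2 μM folate, 7.3 μM pABA, 7.3 μM pHBA, 111 μM tyrosine, 90 μM phenylalanine and tryptophan.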

[1] = 1 µM, MM + chorismate end-products (CM screening medium)
[2] = 5 µM, MM + chorismate end-products (CM screening medium)

O=C(CCC1CCCCC1)Nc1cccc(-c2nnc(-c3ccco3)o2)c1
growth inhibition [1]: 14.2%
growth inhibition (1 µM, minimal medium (MM)): 9.19%
growth inhibition [2]: < 0%
growth inhibition (5 µM, minimal medium (MM)): < 0%

c1cc(C2=NCCN2)cc(-c2cc(-c3ccc(C4=NCCN4)cc3)no2)c1
growth inhibition [1]: 81.6%
growth inhibition (1 µM, minimal medium (MM)): 81.6%
growth inhibition [2]: 97.8%
growth inhibition (5 µM, minimal medium (MM)): 89.7%

O=C1Nc2ccc(Br)cc2C12NCCc1c2[nH]c2ccccc12 (centres undefined)
growth inhibition [1]: 97.4%
growth inhibition (1 µM, minimal medium (MM)): 94.7%
growth inhibition [2]: 95.9%
growth inhibition (5 µM, minimal medium (MM)): 87.5%

Nc1ncnc2c1c(-c1cnc3ccccc3c1)nn2CC1CCNCC1
growth inhibition [1]: 22.7%
growth inhibition (1 µM, minimal medium (MM)): 5.9%
growth inhibition [2]: < 0%
growth inhibition (5 µM, minimal medium (MM)): 16.8%

O=C(NCCN1CCCC1)c1cc(NCCN2CCOCC2)nc2ccc(Cl)cc12
growth inhibition [1]: 97.7%
growth inhibition (1 µM, minimal medium (MM)): 97.2%
growth inhibition [2]: 92.2%
growth inhibition (5 µM, minimal medium (MM)): 96.8%

COc1ccc(C2=NCCN2)cc1-c1cn(-c2cccc(C3=NCCN3)c2)nn1
growth inhibition [1]: 84.5%
growth inhibition (1 µM, minimal medium (MM)): 80.4%
growth inhibition [2]: > 100%
growth inhibition (5 µM, minimal medium (MM)): 91.6%

O=C(OCc1ccccc1)N1CCC(c2cc(-c3ccncc3)c(-c3ccc(F)cc3)[nH]2)CC1
growth inhibition [1]: 62.4%
growth inhibition (1 µM, minimal medium (MM)): 62.7%
growth inhibition [2]: 98.3%
growth inhibition (5 µM, minimal medium (MM)): 64.2%

CS(=O)(=O)c1ccccc1C(=O)N(Cc1ccccc1)c1ccccc1
growth inhibition [1]: 35.9%
growth inhibition (1 µM, minimal medium (MM)): 7.57%
growth inhibition [2]: < 0%
growth inhibition (5 µM, minimal medium (MM)): < 0%

COc1cccc(-c2nc3c(N4CCCC4)cccc3n2CC2CCCN2)n1 (centres undefined)
growth inhibition [1]: 79.8%
growth inhibition (1 µM, minimal medium (MM)): 71.2%
growth inhibition [2]: 96.1%
growth inhibition (5 µM, minimal medium (MM)): 89.8%

CC(=O)N1CCc2cc3nc(C)cc(C)c3cc21
growth inhibition [1]: 13.3%
growth inhibition (1 µM, minimal medium (MM)): < 0%
growth inhibition [2]: 38.1%
growth inhibition (5 µM, minimal medium (MM)): < 0%

CCn1ncc2c(NC3CCOCC3)c(CNC(=O)c3ccnn3C)c(C)nc21
growth inhibition [1]: 63.5%
growth inhibition (1 µM, minimal medium (MM)): > 100%
growth inhibition [2]: 92.6%
growth inhibition (5 µM, minimal medium (MM)): 91.4%

CC(C(=O)Nc1ccc2oc(-c3ccncc3)nc2c1)c1ccccc1 (centres undefined)
growth inhibition [1]: 14.6%
growth inhibition (1 µM, minimal medium (MM)): < 0%
growth inhibition [2]: < 0%
growth inhibition (5 µM, minimal medium (MM)): < 0%

CCc1ccc(C(NCc2nc(N)nc(N(C)C)n2)C(C)C)cc1 (centres undefined)
growth inhibition [1]: 9.14%
growth inhibition (1 µM, minimal medium (MM)): < 0%
growth inhibition [2]: 51.5%
growth inhibition (5 µM, minimal medium (MM)): 9.29%

C[C@@H]1[C@H](O)[C@@H](C)/C=C/C=C/C=C/C=C/C=C/C=C/C=C/[C@H](O[C@@H]2O[C@H](C)[C@@H](O)[C@H](N)[C@@H]2O)C[C@@H]2O[C@](O)(C[C@@H](O)C[C@@H](O)[C@H](O)CC[C@@H](O)C[C@@H](O)CC(=O)O[C@H]1C)C[C@H](O)[C@H]2C(=O)O
growth inhibition [1]: 86.2%
growth inhibition (1 µM, minimal medium (MM)): 89.8%
growth inhibition [2]: > 100%
growth inhibition (5 µM, minimal medium (MM)): 97.9%

Cc1cc(C)n(-c2ccc(NC(=O)C3CCN(Cc4cnc(C)s4)CC3)cc2)n1
growth inhibition [1]: 31%
growth inhibition (1 µM, minimal medium (MM)): 27.5%
growth inhibition [2]: 43.6%
growth inhibition (5 µM, minimal medium (MM)): 10.6%

CC1CCCCN1C(=O)NCCc1coc(-c2ccc(F)cc2)n1 (centres undefined)
growth inhibition [1]: < 0%
growth inhibition (1 µM, minimal medium (MM)): 8.79%
growth inhibition [2]: < 0%
growth inhibition (5 µM, minimal medium (MM)): < 0%

CCC(NC(=O)c1ccccc1NC(=O)c1ccc(C)cc1)C(=O)OC (centres undefined)
growth inhibition [1]: 97.3%
growth inhibition (1 µM, minimal medium (MM)): 96.2%
growth inhibition [2]: 97.1%
growth inhibition (5 µM, minimal medium (MM)): 91.3%

O=C(c1[nH]nc2c1CCCC2)N1CCN(Cc2ccc3c(c2)OCO3)CC1
growth inhibition [1]: < 0%
growth inhibition (1 µM, minimal medium (MM)): 13%
growth inhibition [2]: < 0%
growth inhibition (5 µM, minimal medium (MM)): < 0%

O=C([C@@H](c1ccc(Cl)cc1)c1cccnc1)N1CCN(c2ccc(C(F)(F)F)cc2)CC1
growth inhibition [1]: < 0%
growth inhibition (1 µM, minimal medium (MM)): < 0%
growth inhibition [2]: < 0%
growth inhibition (5 µM, minimal medium (MM)): 7.9%

c1csc(-c2cnc3sc(NCC4CCOCC4)nn23)c1
growth inhibition [1]: 60.9%
growth inhibition (1 µM, minimal medium (MM)): 68.8%
growth inhibition [2]: > 100%
growth inhibition (5 µM, minimal medium (MM)): 95%

CC(=O)NC[C@H]1CN(c2ccc(N3CCSCC3)c(F)c2)C(=O)O1
growth inhibition [1]: 21.8%
growth inhibition (1 µM, minimal medium (MM)): 32.5%
growth inhibition [2]: < 0%
growth inhibition (5 µM, minimal medium (MM)): < 0%

O=C1[C@@H](Oc2ccccc2)[C@@H](c2ccc(Cl)cc2)N1CCn1cnc2c(NCc3ccccc3)ncnc21
growth inhibition [1]: < 0%
growth inhibition (1 µM, minimal medium (MM)): 22.4%
growth inhibition [2]: < 0%
growth inhibition (5 µM, minimal medium (MM)): 7.4%

Cc1cnc(N2CCN[C@@H](Cc3ccccc3)C2)nc1Oc1ccc(-n2ccnc2)cc1
growth inhibition [1]: 93.8%
growth inhibition (1 µM, minimal medium (MM)): 92.3%
growth inhibition [2]: 99.9%
growth inhibition (5 µM, minimal medium (MM)): 98.2%

COc1ccc(N(CCc2cccc(C)n2)C(C)=O)cc1
growth inhibition [1]: 16.2%
growth inhibition (1 µM, minimal medium (MM)): < 0%
growth inhibition [2]: < 0%
growth inhibition (5 µM, minimal medium (MM)): < 0%

Nc1nccc2ccc(-c3ccc4nccn4c3)cc12
growth inhibition [1]: > 100%
growth inhibition (1 µM, minimal medium (MM)): > 100%
growth inhibition [2]: 97.8%
growth inhibition (5 µM, minimal medium (MM)): 88.2%

Nc1ncc(-c2cn[nH]c2)cc1-c1nc2cc(Cl)cnc2[nH]1
growth inhibition [1]: 97%
growth inhibition (1 µM, minimal medium (MM)): 97%
growth inhibition [2]: > 100%
growth inhibition (5 µM, minimal medium (MM)): 94.3%
